Compounds with a hit are over-represented: about 2% of the library has one in this group of screens.
TR SRC2 fluor cs – counter-screen for TRb-SRC2 inhibitors: fluorescence interference | Potency, µM (highest dose often 106 µM), without a hit: top-dose fluorescence change, negative = quenching | TRb/SRC2 Texas Red total fluorescence interference | 0.29% of 280,000 active; active = well fitted curve in either direction with a large enough effect; inconclusive = small, poorly fitted or top-dose-only effect; note: potency is the fitted concentration of half-maximal effect; % is set by controls: 0 for no effect and ±100 for the full control effect
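Flags fluorescent or light-absorbing compounds by total fluorescence, S + 2P, at 555 nm excitation and 632 nm emission. Mixture: 20 nM Texas Red SRC2 peptide, 0.6 uM human TRb LBD, 1 uM T3, 5% DMSO; compound exposure 5 h at ambient temperature.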
JMJD2E inh – inhibitors of human JMJD2E histone demethylase. B2RXH2. AID 2147. JMJD2E catalytic domain, FDH-coupled NADH fluorescence (FDH is formaldehyde dehydrogenase). 1.6% of 230,000 active. Potency, µM (top dose mostly 57.1 µM), inactives show at the highest dose activity change, negative = inhibition, actives largely listed as inhibitors; active = well fitted inhibition curve with a large enough effect, not every such curve was filed as active; inconclusive = small, poorly fitted or top-dose-only effect, or another doubt; inactive = no such curve, though single readings can be large or run the other way;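 note: potency is the fitted concentration of half-maximal effect; 0% = wells with enzyme and -100% = buffer wells without enzyme; nearly all actives have a fitted effect of over 50% in size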
Target sequence (B2RXH2 1-337 limits assumed): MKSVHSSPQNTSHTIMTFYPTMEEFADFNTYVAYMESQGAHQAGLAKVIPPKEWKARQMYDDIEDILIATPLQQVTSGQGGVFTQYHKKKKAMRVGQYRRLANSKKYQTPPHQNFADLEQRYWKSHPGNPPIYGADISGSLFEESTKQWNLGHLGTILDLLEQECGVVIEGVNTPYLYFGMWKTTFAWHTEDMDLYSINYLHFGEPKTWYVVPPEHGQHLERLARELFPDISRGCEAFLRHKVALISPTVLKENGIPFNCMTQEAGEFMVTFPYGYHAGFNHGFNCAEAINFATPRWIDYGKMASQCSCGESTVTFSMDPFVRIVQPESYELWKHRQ
HTT aggregate – mutant huntingtin aggregation inhibition | PC12 HttQ103-GFP aggregates, Acumen cytometry, 40 h | Potency, µM (highest dose often 46.1 µM), without a hit: top-dose activity change, negative = inhibition, hits mostly inhibitors | 1.1% of 220,000 active | AID 1688; note: potency is the fitted concentration of half-maximal effect; % is set by controls: 0 for no effect and ±100 for the full control effect; nearly all actives have a fitted effect of over 60% in size
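Compounds (qHTS titration) were added to PC12 cells expressing an ecdysone-driven HTT exon 1 Q103–GFP fusion after induction with 100 nM tebufenozide. Aggregate formation was measured as GFP objects in cell lysates.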
HTT ATP protect – cytoprotection in Huntington HTT-Q103 PC12 cell model | PC12 HTT-Q103 induced, cytoprotection, ATP luminescence, 40 h | Potency, µM (series often up to 56.4 µM), for the others: cytoprotection (ATP increase), hits mostly activators | 0.14% of 230,000 active | AID 1471; note: potency is the fitted concentration of half-maximal effect; % of control where 0% means no effect; nearly all actives have a fitted effect of over 45% in size
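ATP quantification (ATPlite) reports survival of PC12 cells in which tebufenozide, 100 nM final, switches on Htt exon 1 with 103 glutamines linked to GFP; compounds are titrated.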
FBPA coupling cs – coupling enzyme interference in Giardia aldolase counter-screen; 0.67% of 290,000 active; activity change, negative = inhibition, % at 58.2 µM, hits read low; AID 2472; coupling enzyme system counterscreen, AmpLite Red fluorescence; in the data active = activity change below about -30%; note: % is set by controls: 0 for no effect and ±100 for the full control effect
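Final compound at 57.5 uM, incubated 10 min at RT with coupling enzyme reagent (glyceraldehyde-3-phosphate), then 20 min with substrate and AmpLite Red detection. Fluorescence read at 525/598 nm; tests interference with the coupling assay, not aldolase inhibition.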
TRb SRC2 PPI – TRbeta-SRC2 interaction inhibition; P10828; TRbeta-SRC2 peptide binding, fluorescence polarization; receptor liganded with 1 µM T3; Potency, µM (top dose mostly 106 µM), inactives show at the top dose activity change, negative = inhibition, actives largely listed as inhibitors; 0.065% of 280,000 active;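 note: potency is the fitted concentration of half-maximal effect; plate controls were bound peptide for no effect and peptide without receptor for full effect; nearly all actives have a fitted effect of over 50% in size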
Target sequence (P10828 whole entry, looked up): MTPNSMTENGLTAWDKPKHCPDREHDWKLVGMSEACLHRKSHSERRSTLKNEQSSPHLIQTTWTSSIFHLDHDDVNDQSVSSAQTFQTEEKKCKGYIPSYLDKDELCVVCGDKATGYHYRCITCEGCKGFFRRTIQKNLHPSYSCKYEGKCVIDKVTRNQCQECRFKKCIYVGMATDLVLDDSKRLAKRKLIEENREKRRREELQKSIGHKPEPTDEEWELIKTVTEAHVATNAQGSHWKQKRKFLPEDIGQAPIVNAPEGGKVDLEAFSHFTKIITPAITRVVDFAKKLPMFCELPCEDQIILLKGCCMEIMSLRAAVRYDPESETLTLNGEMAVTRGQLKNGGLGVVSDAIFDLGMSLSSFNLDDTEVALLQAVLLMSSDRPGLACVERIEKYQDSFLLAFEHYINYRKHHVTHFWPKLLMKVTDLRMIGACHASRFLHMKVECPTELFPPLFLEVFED
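Human TRb LBD (0.6 uM) plus Texas Red-labeled SRC2 peptide (20 nM), 1uM T3, 5% DMSO, 5 hr at ambient temperature. Decreased polarization (555/632 nm) flags inhibition; data normalized to free and bound peptide controls.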
An asterisk follows results filed as active; ? = inconclusive; · = no result shown; ! = not confirmed by another sample; [ ] = remark or other dose. Unless noted, calls come from the whole dose curve; as a rule, active = well fitted curve in the direction sought with a large enough effect; inconclusive = small, poorly fitted or top-dose-only effect, or another doubt; inactive = no such curve, though single readings can be large; an effect the other way counts as inactive or inconclusive.

SMILES | TR SRC2 fluor cs | JMJD2E inh | HTT aggregate | HTT ATP protect | FBPA coupling cs | TRb SRC2 PPI
CCN(CC)C(=O)COC(=O)c1cc(-c2ccco2)nc2ccccc12 | 35µM*[quencher] | ? | 28% | -54%[10 µM] | -3 | 1%
Cc1ccc(-c2c3c(nc4sc(C(N)=O)c(N)c24)CCCC3)o1 | -4% | -12% | -16% | · | -4 | 3%
CCCCC1=CC2=CC(=O)C(C)(OC(=O)CC)C(=O)C2=CN1Cc1ccc2c(c1)OCO2 (centres undefined) | 0%[11.2 µM] | 18µM*! | -35%[9.22 µM] | -23%[10 µM] | -1 | 5%[11.2 µM]
CC[C@H](NC(C)C)[C@H](O)c1ccc(O)c(O)c1 | 0% | 11µM* | 13% | -5%[40.3 µM] | -36* | -3%
O=C(N/N=C/c1cc(Cl)ccc1O)c1ccccc1Br | -3% | 11µM* | 2.5µM* | -153% | 1 | -2%
Cc1ccc2nsnc2c1S(=O)(=O)Nc1cccc2cccnc12 | -3% | · | · | · | -20 | -4%
COc1ccc2c(c1)c1ccccc1n2C | -7% | ? | 13µM* | 0%[10 µM] | 8 | 13%
CCOCCCNC(=O)/C(C#N)=C/c1ccc(Cl)c([N+](=O)[O-])c1 | 0% | 20µM* | 5% | -6% | 1 | -3%
CC1=C(\C=C/C(C)=C/C=C\C(C)=C\C(=O)Nc2ccc(O)cc2)C(C)(C)CCC1 | · | · | · | 11%[1.9 µM] | · | ·
COc1cccc2nc3cc(C)c(C)cc3nc12 | -9% | -4% | 14%[9.22 µM] | -56%[10 µM] | -39* | 3%
COC(=O)c1ccccc1NC1=C/C(=N\S(=O)(=O)c2ccc(C(=O)O)cc2)c2ccccc2C1=O | · | · | · | · | -48* | ·
CCOc1ccccc1CNS(=O)(=O)c1ccc2[nH]c(=O)sc2c1 | -4% | 3% | 13µM* | -10% | 0 | -4%
ClC/C=C/CCl | -2% | · | · | -1% | · | 5%
Cc1[nH]c2ccccc2c1CCNC(=O)c1ccc2c(c1[N+](=O)[O-])C(=O)c1ccccc1C2=O | -7% | 4% | -14% | -66% | -29 | 3%
C=C1/C(=C\C=C2/CCC[C@]3(C)C([C@H](C)CCCC(C)(C)O)CC[C@@H]23)C[C@@H](O)C[C@@H]1O (some centres undefined) | -2% | · | · | ? | · | 8%
Cc1nc(-c2ccccc2)sc1-c1n[nH]c(=S)n1C | 1% | ? | 12% | -19% | 3 | -2%
O=C(CNC(=O)c1ccccc1Cl)N/N=C/c1ccc([N+](=O)[O-])s1 | -1% | -9% | 11µM* | 14%[10 µM] | 3 | -4%
CC1(C)OCC(CSC2=C(SCC3COC(C)(C)O3)C(=O)c3ncccc3C2=O)O1 (centres undefined) | -16% | 1µM* | · | -69% | -87* | -17%
CC(C)Nc1ncnc2c1cnn2-c1ccccc1 | -2% | 2% | -1% | -57%[10 µM] | -5 | -2%
Cn1cccc1C(=O)N1CCC2(CC1)CCN(C(c1ccccc1)c1ccccc1)CC2 | · | · | · | 19% | -1 | ·
CCOc1ccc(NC(=O)CS(=O)(=O)Cc2nc(-c3ccc(C)cc3)oc2C)cc1 | 1% | · | · | · | · | -5%
N=c1ccn(Cc2ccc(Cl)cc2Cl)cc1 | -3% | 1% | 7.1µM* | -39% | 1 | -1%
c1cnc2ccc3ncccc3c2c1 | -3% | 18µM* | -9%[9.22 µM] | 30%[10 µM] | -9 | -10%
COc1cccc(NC(=O)c2nnn(Cc3cccc(C(F)(F)F)c3)c2N)c1 | 0% | · | · | · | · | -9%
COc1cccc([C@@H]2Oc3ccc(Br)cc3C[C@H]2OC(=O)NS(=O)(=O)c2ccc(F)cc2)c1 | 1% | ? | · | -38% | 4 | -5%
SMILES | TR SRC2 fluor cs | JMJD2E inh | HTT aggregate | HTT ATP protect | FBPA coupling cs | TRb SRC2 PPI
CN=c1scc(C)n1/N=C/c1ccc(O)cc1 | -2% | -3% | -5% | -82% | -3 | -10%
Nc1cc2nsnc2cc1Br | -9% | 21% | 3% | 6% | -32* | ?
O=C(Cn1ncn2c(cc3ccccc32)c1=O)NCc1ccc(F)cc1 | 1% | · | · | · | · | 4%
Cn1nc(-c2ccccn2)nc2c(=O)n(C)c(=O)nc1-2 | -3% | 7.1µM* | ? | -45%[10 µM] | -76* | ?
CCCCN(C)CCCNC(=O)c1cc(-c2ccc(Br)s2)nc2ccccc12 | -1% | · | · | · | · | 2%
COC(=O)c1cc(O)c(O)c(O)c1 | -1% | 16µM* | -4% | · | 2 | 1%
COc1cccc2c1C(=N)c1c(O)c3c(c(O)c1C2=O)C[C@](O)(C(C)=O)C[C@@H]3O[C@H]1C[C@H](N)[C@@H](O)[C@H](C)O1 | · | · | · | -75%[10 µM] | · | ·
OC[C@H]1NC[C@@H](O)[C@@H](O)[C@@H]1O | ? | · | · | · | -3 | 2%
Cc1ccc(CNC(=O)c2cc3c(-c4ccc(Cl)cc4)nn(C)c3s2)o1 | 0% | ? | 8.9µM* | -24% | -2 | 10%
COc1cccc(/C=N/NC(=O)CNC(=O)COc2cccc(C)c2)c1O | -2% | 2.8µM* | -10%[9.22 µM] | -14%[10 µM] | 7 | 2%
COc1ccc(-n2c(=O)c3c(C)c(C)sc3n(CC(=O)NCc3ccc(C)cc3)c2=O)c(OC)c1 | -16% | · | · | · | · | 8%
Oc1ccccc1N=Cc1c(O)ccc2ccccc12 | -8% | 25µM* | -10%[9.22 µM] | 9%[10 µM] | -27 | 5%
NC1=NC(=O)/C(=C\c2cccnc2)S1 | 3% | -1% | 8.9µM* | -20% | -1 | -6%
COc1cc(N(C)C)cc(CN(C)CCc2ccc([N+](=O)[O-])cc2)c1O | -16% | · | · | · | -54* | ?
Cc1ccc(C2CC(=O)Oc3ccc(C(C)(C)C)cc32)cc1 (centres undefined) | 3% | · | · | 28µM* | -4 | 6%
